Assay results published in PubChem BioAssay (EPA / NIEHS).
Activity calls are given as the source filed them. The calls were made as follows: active = hit-call score of the fitted dose curve at least 0.9, where 1 is the maximum; inactive = score below 0.9.

Legend:
[1] = ATG_CRE_CIS: Attagene CIS-FACTORIAL HepG2 Assay for human cAMP Responsive Element (CRE) binding protein 3 (AID 2282926); details: HepG2 CRE cis-reporter, Attagene multiplexed mRNA; actives raise or lower the signal
Outline: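 Endogenous transcription factor activity read via CRE-regulated reporter transcripts in transfected HepG2 cells. After 24 h exposure, RNA was reverse-transcribed, amplified, fluorescently labelled and sized by capillary electrophoresis; gain or loss fitted against DMSO.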

[2] = ATG_GLI_CIS: Attagene CIS-FACTORIAL HepG2 Assay for human Zinc Finger Protein GLI1 (AID 2282945); details: HepG2, Attagene cis-factorial reporter mRNA, GLI element; actives raise or lower the signal
Outline: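 Transiently transfected HepG2 cells report endogenous transcription factor activity via cis-element-driven reporter units. After 24 h compound exposure, reporter mRNA was measured by RT-PCR with capillary electrophoresis; bidirectional fitting against DMSO baseline.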

[3] = ATG_ISRE_CIS: Attagene CIS-FACTORIAL HepG2 Assay for human Interferon Regulatory Factor 1 (IRF1) binding to an Interferon-Stimulated Response Element (ISRE) (AID 2282948); details: HepG2 ISRE cis-reporter (Attagene), mRNA transcription readout; actives raise or lower the signal
Outline: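 Uses HepG2 liver cells transfected with cis-regulated reporters and measures mRNA 24 h post-dosing through RT-PCR, primer-extension labelling and capillary electrophoresis, with DMSO as negative control.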

[4] = ATG_M_32_CIS: Attagene CIS-FACTORIAL HepG2 Assay for M32 Transcription Factor (Internal Marker) (AID 2282949); details: HepG2 Attagene cis-factorial M32 reporter, mRNA; actives raise or lower the signal;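 also: background control marker of the multiplexed CIS panel rather than a real target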
Outline: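 Transient MRTU transfection of HepG2; 24 h compound treatment; TriZol RNA, oligo(dT) RT, reporter PCR, 6-FAM primer extension, HpaI cut, CE. Gain/loss of signal vs DMSO.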

[5] = ATG_M_06_CIS: Attagene CIS-FACTORIAL HepG2 Assay for M06 Transcription Factor (Internal Marker) (AID 2282950); details: HepG2 Attagene CIS-FACTORIAL M06 internal marker reporter; actives raise or lower the signal
Outline: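 Serves as a background control readout. Transfected HepG2 exposed to compounds for 24 h, then reporter transcripts quantified by fluorescent RT-PCR and capillary electrophoresis. Both directions fitted against DMSO baseline.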

[6] = biological target: Heat shock factor protein 1 (Homo sapiens) (UniProt Q00613); test: ATG_HSE_CIS: Attagene CIS-FACTORIAL HepG2 Assay for human Heat Shock Transcription Factor 1 (HSE) (AID 2282953); details: HepG2 HSE cis-reporter, Attagene RNA transcription; actives raise or lower the signal
Heat shock factor protein 1 (Homo sapiens), sequence (Q00613 whole entry, looked up): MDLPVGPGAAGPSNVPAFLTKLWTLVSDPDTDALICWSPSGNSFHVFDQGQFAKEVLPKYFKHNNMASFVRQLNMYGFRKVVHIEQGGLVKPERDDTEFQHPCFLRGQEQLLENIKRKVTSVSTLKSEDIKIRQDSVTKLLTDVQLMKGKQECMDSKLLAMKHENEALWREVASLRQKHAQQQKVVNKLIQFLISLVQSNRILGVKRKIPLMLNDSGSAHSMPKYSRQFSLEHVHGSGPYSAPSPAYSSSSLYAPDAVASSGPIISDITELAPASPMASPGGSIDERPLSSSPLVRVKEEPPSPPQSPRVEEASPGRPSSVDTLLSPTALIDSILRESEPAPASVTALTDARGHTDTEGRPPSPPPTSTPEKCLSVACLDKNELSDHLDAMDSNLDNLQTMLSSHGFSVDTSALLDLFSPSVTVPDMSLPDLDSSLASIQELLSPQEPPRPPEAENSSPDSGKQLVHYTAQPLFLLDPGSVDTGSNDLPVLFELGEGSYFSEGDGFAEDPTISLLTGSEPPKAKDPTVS
Outline: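 Endogenous transcription factor activity in transiently transfected HepG2, read as reporter mRNA by RT-PCR with fluorescent capillary electrophoresis after 24 h. Gain or loss of signal fitted versus DMSO baseline.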

[7] = ATG_MRE_CIS: Attagene CIS-FACTORIAL HepG2 Assay for human Metal Responsive Element (MRE) (AID 2282954); details: HepG2 MRE cis-reporter transcription, Attagene multiplex; actives raise or lower the signal
Outline: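 RT-PCR/capillary electrophoresis readout of reporter mRNA, 24 h post-dosing, in HepG2 cells transfected with multiplexed cis-regulated reporter constructs. Gain or loss of signal fitted bidirectionally against DMSO baseline.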

[8] = ATG_PXRE_CIS: Attagene CIS-FACTORIAL HepG2 Assay for human Pregnane X Receptor Element (PXRE) (AID 2282957); details: HepG2 Attagene CIS-FACTORIAL PXRE reporter, mRNA; actives raise or lower the signal
Outline: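 Reporter transcripts under endogenous PXR-responsive cis-regulation quantified from total RNA of transfected HepG2 cells 24 h post-dosing, via RT-PCR with fluorescent primer extension and capillary electrophoresis. Gain or loss of signal fitted against DMSO baseline.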

[9] = ATG_RORE_CIS: Attagene CIS-FACTORIAL HepG2 Assay for human RAR-related Orphan Receptor Element (RORE) (AID 2282959); details: HepG2 Attagene cis-factorial RORE reporter, mRNA; actives raise or lower the signal
Outline: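 Transiently transfected HepG2 reporter cells were treated 24 h. Reporter transcripts were detected by RT-PCR and capillary electrophoresis, with bidirectional fitting against DMSO.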

[10] = ATG_Sox_CIS: Attagene CIS-FACTORIAL HepG2 Assay for human SRY-box transcription factor (SOX) (AID 2282960); details: HepG2 Attagene cis-factorial SOX reporter, mRNA; actives raise or lower the signal
Outline: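 Gain- or loss-of-signal endpoint, fitted bidirectionally with DMSO as negative control. Based on reporter mRNA from transfected HepG2 cells harvested 24 h post-treatment and quantified via RT-PCR and capillary electrophoresis.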

[11] = biological target: Transcription factor Sp1 (Homo sapiens) (UniProt P08047); test: ATG_Sp1_CIS: Attagene CIS-FACTORIAL HepG2 Assay for human Specificity Protein 1 (Sp1) (AID 2282961); details: HepG2 Sp1 cis-reporter transcription, actives raise or lower the signal
Transcription factor Sp1 (Homo sapiens), sequence (P08047 whole entry, looked up, the tested form may be a part): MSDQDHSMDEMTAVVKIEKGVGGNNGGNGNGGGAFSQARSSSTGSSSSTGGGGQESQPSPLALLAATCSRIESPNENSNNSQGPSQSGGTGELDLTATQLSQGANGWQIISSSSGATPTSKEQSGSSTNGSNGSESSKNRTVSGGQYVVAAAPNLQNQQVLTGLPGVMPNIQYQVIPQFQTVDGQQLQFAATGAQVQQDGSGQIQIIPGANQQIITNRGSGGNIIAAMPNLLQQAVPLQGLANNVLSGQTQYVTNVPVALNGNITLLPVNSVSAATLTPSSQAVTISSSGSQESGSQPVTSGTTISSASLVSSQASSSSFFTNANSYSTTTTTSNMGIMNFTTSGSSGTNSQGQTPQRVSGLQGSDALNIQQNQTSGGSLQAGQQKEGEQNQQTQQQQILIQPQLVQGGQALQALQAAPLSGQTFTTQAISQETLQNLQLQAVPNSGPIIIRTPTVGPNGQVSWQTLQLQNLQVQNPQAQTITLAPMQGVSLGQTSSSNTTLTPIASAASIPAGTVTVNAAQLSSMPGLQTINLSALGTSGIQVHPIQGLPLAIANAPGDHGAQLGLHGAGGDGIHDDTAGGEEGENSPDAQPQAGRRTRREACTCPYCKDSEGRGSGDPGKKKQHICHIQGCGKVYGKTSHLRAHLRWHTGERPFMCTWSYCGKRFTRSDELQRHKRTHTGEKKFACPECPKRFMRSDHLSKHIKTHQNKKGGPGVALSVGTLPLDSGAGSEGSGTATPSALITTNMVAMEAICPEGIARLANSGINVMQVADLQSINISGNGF
Outline: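 Endpoint reflects endogenous Sp1 transcriptional activity, not an exogenous fusion protein: HepG2 cells with transfected cis-regulated reporters, 24 h dosing, RT-PCR/capillary electrophoresis mRNA read-out, DMSO-normalised bidirectional fit.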

[12] = ATG_SREBP_CIS: Attagene CIS-FACTORIAL HepG2 Assay for human Sterol Regulatory Element Binding (SREBP) (AID 2282962); details: HepG2 Attagene cis-factorial SREBP reporter, mRNA; actives raise or lower the signal
Outline: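 In this cis-format assay, HepG2 liver cells express reporters controlled by promoter elements responsive to native transcription factors. Exposure lasts 24 h; reporter mRNA fluorescence from capillary electrophoresis gives the signal, fitted bidirectionally against DMSO.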

[13] = biological target: Signal transducer and activator of transcription 3 (Homo sapiens) (UniProt P40763); test: ATG_STAT3_CIS: Attagene CIS-FACTORIAL HepG2 Assay for human Signal Transducer and Activator of Transcription 3 (STAT3) (AID 2282963); details: HepG2, Attagene cis-factorial STAT3 reporter transcription; actives raise or lower the signal
Signal transducer and activator of transcription 3 (Homo sapiens), sequence (P40763 whole entry, looked up, the tested form may be a part): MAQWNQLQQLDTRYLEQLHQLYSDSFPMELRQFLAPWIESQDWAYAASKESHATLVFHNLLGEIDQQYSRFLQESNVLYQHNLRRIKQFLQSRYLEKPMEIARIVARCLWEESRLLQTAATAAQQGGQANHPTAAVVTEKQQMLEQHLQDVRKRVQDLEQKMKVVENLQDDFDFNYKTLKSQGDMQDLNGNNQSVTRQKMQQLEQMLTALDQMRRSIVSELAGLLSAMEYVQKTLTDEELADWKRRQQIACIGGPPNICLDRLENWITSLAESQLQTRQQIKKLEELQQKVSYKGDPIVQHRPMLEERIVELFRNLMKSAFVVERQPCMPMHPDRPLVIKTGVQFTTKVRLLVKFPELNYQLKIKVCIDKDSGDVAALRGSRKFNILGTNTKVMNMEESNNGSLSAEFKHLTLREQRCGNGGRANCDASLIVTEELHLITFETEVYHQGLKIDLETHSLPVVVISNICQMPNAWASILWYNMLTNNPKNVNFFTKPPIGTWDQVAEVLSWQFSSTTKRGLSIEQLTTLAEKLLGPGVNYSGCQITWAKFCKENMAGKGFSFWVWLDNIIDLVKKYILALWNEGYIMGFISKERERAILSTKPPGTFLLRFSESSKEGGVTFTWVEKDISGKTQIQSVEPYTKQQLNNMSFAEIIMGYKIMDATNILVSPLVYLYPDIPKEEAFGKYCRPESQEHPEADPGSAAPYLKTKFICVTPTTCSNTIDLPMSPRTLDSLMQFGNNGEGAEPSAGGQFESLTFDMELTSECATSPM
Outline: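 Readout: fluorescent reporter mRNA fragments resolved by capillary electrophoresis. Setup: HepG2 transfected with MRTUs reporting endogenous transcription-factor activity, dosed 24 h. Gain or loss of signal fitted bidirectionally against DMSO control.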

[14] = ATG_TCF_b_cat_CIS: Attagene CIS-FACTORIAL HepG2 Assay for human T-Cell-Factor with beta-catenin (TCF/b-cat) (AID 2282965); details: HepG2 TCF/beta-catenin cis-reporter transcription, actives raise or lower the signal
Outline: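 Cells of the HepG2 line carry transiently transfected reporter units whose promoters respond to endogenous factors. Twenty-four hours post-dosing, reporter mRNA induction is measured by fluorescent RT-PCR and capillary electrophoresis, with DMSO as baseline.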

[15] = ATG_TAL_CIS: Attagene CIS-FACTORIAL HepG2 Assay for human TAL Basal Promoter (AID 2282966); details: HepG2 Attagene cis-factorial TAL promoter reporter; actives raise or lower the signal;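 also: background control endpoint measuring basal TAL promoter reporter mRNA not a specific factor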
Outline: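 Background-control endpoint: basal TAL promoter reporter transcripts in transiently transfected HepG2, measured 24 h after dosing. Read-out by RT-PCR with fluorescent primer extension and capillary electrophoresis; gain or loss of signal fitted relative to DMSO.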

[16] = ATG_TGFb_CIS: Attagene CIS-FACTORIAL HepG2 Assay for human Transforming Growth Factor (TGF) (AID 2282967); details: HepG2 Attagene CIS TGFb reporter, mRNA transcription; actives raise or lower the signal
Outline: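 Endogenous TGFB1-linked transcription factor activity read as reporter mRNA via RT-PCR and capillary electrophoresis, 24 h after dosing transiently transfected HepG2 cells. Gain or loss of signal fitted relative to DMSO.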

[17] = biological target: X-box-binding protein 1 (Homo sapiens) (UniProt P17861); test: ATG_Xbp1_CIS: Attagene CIS-FACTORIAL HepG2 Assay for human X-box Binding Protein 1 (XBP1) (AID 2282972); details: HepG2 XBP1 cis-element reporter, Attagene multiplex; actives raise or lower the signal
X-box-binding protein 1 (Homo sapiens), sequence (P17861 whole entry, looked up): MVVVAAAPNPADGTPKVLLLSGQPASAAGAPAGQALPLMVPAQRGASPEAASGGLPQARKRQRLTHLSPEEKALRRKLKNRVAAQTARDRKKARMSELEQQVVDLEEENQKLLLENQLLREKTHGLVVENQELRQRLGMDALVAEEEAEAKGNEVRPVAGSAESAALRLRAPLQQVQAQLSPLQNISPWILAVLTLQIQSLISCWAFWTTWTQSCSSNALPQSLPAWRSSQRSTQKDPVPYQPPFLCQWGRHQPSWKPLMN
Outline: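 Changes in reporter transcript abundance, read by RT-PCR and capillary electrophoresis, reflect endogenous transcription factor activity. Transfected HepG2 cells received compound for 24 hours; DMSO defined baseline for bidirectional analysis.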

[18] = biological target: Transcriptional activator Myb (Homo sapiens) (UniProt P10242); test: ATG_Myb_CIS: Attagene CIS-FACTORIAL HepG2 Assay for human Myeloblastosis (Myb) Proto-Oncogene Transcription Factor (AID 2282986); details: HepG2 Attagene CIS-FACTORIAL Myb reporter transcription; actives raise or lower the signal
Transcriptional activator Myb (Homo sapiens), sequence (P10242 whole entry, looked up): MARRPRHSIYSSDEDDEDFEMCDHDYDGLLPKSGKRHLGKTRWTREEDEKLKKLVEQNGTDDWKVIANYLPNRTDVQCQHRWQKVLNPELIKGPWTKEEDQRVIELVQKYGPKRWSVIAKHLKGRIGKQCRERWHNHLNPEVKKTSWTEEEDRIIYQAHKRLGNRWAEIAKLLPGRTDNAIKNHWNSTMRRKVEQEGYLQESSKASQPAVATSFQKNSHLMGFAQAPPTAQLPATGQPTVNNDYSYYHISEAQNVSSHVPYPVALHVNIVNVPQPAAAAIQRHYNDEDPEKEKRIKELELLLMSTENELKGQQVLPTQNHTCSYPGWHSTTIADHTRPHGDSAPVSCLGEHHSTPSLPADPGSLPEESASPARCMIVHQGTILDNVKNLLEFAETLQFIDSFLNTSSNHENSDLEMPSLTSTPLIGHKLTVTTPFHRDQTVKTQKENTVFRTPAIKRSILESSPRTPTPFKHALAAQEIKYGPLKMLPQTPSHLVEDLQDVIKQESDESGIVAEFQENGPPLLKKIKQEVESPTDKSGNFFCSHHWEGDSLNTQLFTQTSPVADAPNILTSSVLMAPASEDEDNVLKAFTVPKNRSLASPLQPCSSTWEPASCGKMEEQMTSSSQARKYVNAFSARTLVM
Outline: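 In this HepG2 transient-transfection format, cis-regulated reporter mRNA is quantified 24 h post-dosing by RT-PCR with capillary electrophoresis, fitted bidirectionally to DMSO baseline.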

[19] = biological target: Nuclear respiratory factor 1 (Homo sapiens) (UniProt Q16656); test: ATG_NRF1_CIS: Attagene CIS-FACTORIAL HepG2 Assay for human Nuclear Respiratory Factor 1 (NRF1) Orphan Gene (AID 2282987); details: HepG2 NRF1 cis-element reporter, Attagene multiplex; actives raise or lower the signal
Nuclear respiratory factor 1 (Homo sapiens), sequence (Q16656 whole entry, looked up): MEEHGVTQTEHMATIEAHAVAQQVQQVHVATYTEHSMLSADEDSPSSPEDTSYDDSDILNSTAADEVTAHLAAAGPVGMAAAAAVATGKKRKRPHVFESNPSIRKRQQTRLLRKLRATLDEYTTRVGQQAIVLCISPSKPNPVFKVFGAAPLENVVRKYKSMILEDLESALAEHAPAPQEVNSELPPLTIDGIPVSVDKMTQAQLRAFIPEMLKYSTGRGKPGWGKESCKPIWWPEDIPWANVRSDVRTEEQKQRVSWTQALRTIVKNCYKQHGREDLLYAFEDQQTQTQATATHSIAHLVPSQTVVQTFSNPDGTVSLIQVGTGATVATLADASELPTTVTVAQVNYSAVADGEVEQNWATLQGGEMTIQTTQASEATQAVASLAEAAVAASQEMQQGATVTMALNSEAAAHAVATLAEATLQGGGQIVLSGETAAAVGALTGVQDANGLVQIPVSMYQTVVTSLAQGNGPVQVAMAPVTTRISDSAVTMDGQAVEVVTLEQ
Outline: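 Using DMSO as baseline, gain- or loss-of-signal was fitted for reporter mRNA levels in HepG2 cells transiently transfected with cis-regulated reporter units. Samples were taken 24 h after dosing and read by RT-PCR with capillary electrophoresis.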

[20] = biological target: Myc proto-oncogene protein (Homo sapiens) (UniProt P01106); test: ATG_Myc_CIS: Attagene CIS-FACTORIAL HepG2 Assay for human Myelocytomatosis (Myc) Proto-Oncogene Transcription Factor (AID 2282990); details: HepG2, Attagene cis-reporter transcription factor activity; actives raise or lower the signal
Myc proto-oncogene protein (Homo sapiens), sequence (P01106 whole entry, looked up, the tested form may be a part): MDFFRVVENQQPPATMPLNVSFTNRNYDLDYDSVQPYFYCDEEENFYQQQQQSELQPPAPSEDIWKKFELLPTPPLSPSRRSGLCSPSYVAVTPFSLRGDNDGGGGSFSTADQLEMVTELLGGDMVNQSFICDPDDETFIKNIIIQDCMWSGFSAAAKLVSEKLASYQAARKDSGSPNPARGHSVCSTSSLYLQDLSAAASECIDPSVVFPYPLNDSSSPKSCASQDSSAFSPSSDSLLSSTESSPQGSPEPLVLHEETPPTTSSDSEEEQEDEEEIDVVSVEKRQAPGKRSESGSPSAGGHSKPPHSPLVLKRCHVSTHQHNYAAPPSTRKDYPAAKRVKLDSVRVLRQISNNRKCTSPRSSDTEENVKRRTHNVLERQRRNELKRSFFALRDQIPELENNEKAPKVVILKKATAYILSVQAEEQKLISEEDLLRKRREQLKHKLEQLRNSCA
Outline: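 Fluorescence intensity of reporter-specific cDNA fragments, separated by capillary electrophoresis, gives the signal. Transfected HepG2 cells carrying cis-promoter reporter constructs are incubated with compound for 24 h; DMSO serves as baseline.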

Measured: AC50

Sc1nc2ccccc2s1
active: [8] 80.6 µM | [9] 19.3 µM
inactive: all other assays above

CNC(=C[N+](=O)[O-])NCCSCc1csc(CN(C)C)n1
inactive: all assays above

Oc1cccc2ccccc12
active: [8] 5.66 µM | [14] 100 µM
inactive: all other assays above

CC/C=C\CCO
active: [8] 29.3 µM
inactive: all other assays above

OCCOCCOCCOCCOCCO
inactive: all assays above

CC(=O)Nc1c(I)c(NC(C)=O)c(I)c(C(=O)O)c1I
inactive: all assays above

CCc1cc(C(N)=S)ccn1
active: [8] 157 µM
inactive: all other assays above

CC1=CCCC(C)(C)C12CCC(C)O2 (stereo not drawn)
active: [8] 1.28 µM
inactive: all other assays above

Oc1ccc(Cl)cc1C1CCCC1
inactive: [4] | [5] | [6] | [9] | [13] | [16] | [18]
active: [1] 33.4 µM | [2] 43.1 µM | [3] 57.3 µM | [7] 53 µM | [8] 7.76 µM | [10] 37.5 µM | [11] 33.4 µM | [12] 25.6 µM | [14] 61.4 µM | [15] 54.9 µM | [17] 43.1 µM | [19] 44.1 µM | [20] 16.6 µM

O=C(CC(C(=O)OC1CCCCC1)S(=O)(=O)O)OC1CCCCC1 (stereo not drawn)
active: [8] 9.51 µM
inactive: all other assays above

c1ccc2c(c1)Oc1ccccc1S2
active: [2] 173 µM | [11] 155 µM | [12] 146 µM
inactive: all other assays above

CC(C)CC(=O)CC(C)CC(C)C (stereo not drawn)
active: [8] 29.3 µM
inactive: all other assays above

O=C(Oc1ccccc1)c1ccccc1
inactive: all assays above

c1ccc(CNc2ncnc3nc[nH]c23)cc1
inactive: all assays above

CCCCCCCCCCCCCCCCCC[N+](C)(C)C
inactive: [3] | [5] | [8] | [9] | [11] | [17]
active: [1] 44.4 µM | [2] 43.6 µM | [4] 39.2 µM | [6] 43.9 µM | [7] 40.1 µM | [10] 40.7 µM | [12] 6.46 µM | [13] 44 µM | [14] 16.5 µM | [15] 39.2 µM | [16] 6.12 µM | [18] 6.05 µM | [19] 16.8 µM | [20] 41.5 µM

COc1ccc2ccccc2c1
not listed: [1] | [19]
inactive: all other assays above

NC(N)=Nc1nc(CSCCC(N)=NS(N)(=O)=O)cs1
inactive: all assays above

CCO[Si](CCCN)(OCC)OCC
active: [8] 100 µM
inactive: all other assays above
